# Bioassay records deposited in PubChem by several laboratories.
# Anthrax LF inh2: anthrax lethal factor protease inhibition; multiplex microsphere protease cleavage assay, LF; AID 588501; inhibition, % at 10 µM; P15917; actives 0.12% (n = 360,000); note: plate controls were buffer without enzyme for full effect and enzyme alone for no effect
# Target sequence (P15917 whole entry, looked up): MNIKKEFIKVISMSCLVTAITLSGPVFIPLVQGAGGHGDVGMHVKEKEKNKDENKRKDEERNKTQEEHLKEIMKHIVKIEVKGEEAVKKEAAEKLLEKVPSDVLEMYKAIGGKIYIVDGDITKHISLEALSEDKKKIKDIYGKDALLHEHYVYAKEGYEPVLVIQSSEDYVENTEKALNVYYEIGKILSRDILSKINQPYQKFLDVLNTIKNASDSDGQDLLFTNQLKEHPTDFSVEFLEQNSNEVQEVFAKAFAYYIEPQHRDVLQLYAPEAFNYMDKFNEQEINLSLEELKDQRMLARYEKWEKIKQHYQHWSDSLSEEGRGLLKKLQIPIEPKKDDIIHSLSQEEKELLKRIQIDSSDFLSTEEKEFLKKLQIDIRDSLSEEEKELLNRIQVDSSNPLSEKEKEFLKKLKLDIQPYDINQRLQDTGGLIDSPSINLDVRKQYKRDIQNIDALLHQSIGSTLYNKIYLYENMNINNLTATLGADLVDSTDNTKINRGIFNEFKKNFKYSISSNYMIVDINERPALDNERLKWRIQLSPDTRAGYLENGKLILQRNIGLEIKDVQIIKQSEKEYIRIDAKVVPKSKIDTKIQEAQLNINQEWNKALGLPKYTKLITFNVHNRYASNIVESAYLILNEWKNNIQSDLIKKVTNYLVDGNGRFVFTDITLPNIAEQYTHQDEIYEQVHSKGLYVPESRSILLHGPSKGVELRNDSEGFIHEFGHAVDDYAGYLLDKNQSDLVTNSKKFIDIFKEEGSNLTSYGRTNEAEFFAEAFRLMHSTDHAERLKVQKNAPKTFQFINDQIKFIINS
# BoNT F protease: BoNT F light chain protease inhibition; Multiplex microsphere protease cleavage assay, flow cytometry; inhibition, % at 10 µM; actives 0.22% (n = 360,000); in the data active = inhibition above about 35%, passing the limit was not always enough; inconclusive = no clear call, values can overlap the other calls; note: plate controls were buffer without enzyme for full effect and enzyme alone for no effect
# BoNT-A LC inh2: inhibitors of Botulinum neurotoxin A light chain protease; multiplex microsphere protease substrate cleavage, flow cytometry; inhibition, % at 10 µM; actives 0.17% (n = 360,000); AID 588499; note: plate controls were buffer without enzyme for full effect and enzyme alone for no effect
# Autofluor counter: counter-screen for toxin protease inhibitors: compound fluorescence; compound autofluorescence counterscreen, microsphere flow cytometry; hits give high values; fluorescence intensity (test concentration not listed); AID 624483; actives 3.1% (n = 360,000); in the data active = fluorescence intensity above about 16000; inconclusive = no clear call, values can overlap the other calls
# SSB-PriA inh: inhibitors of Klebsiella pneumoniae PriA binding to SSB C-terminal tail | actives 0.6% (n = 430,000) | inhibition, % at 33 µM | AlphaScreen SSBct-PriA binding, biotinylated peptide; in the data active = inhibition mostly above about 37%, no sharp cut-off; inactive = mostly below about 20%;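 note: plate controls were negative control peptide for no effect and reference peptide for full effect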
# * = called active by the depositor; ? = inconclusive; . = not tested or not shown; ! = not confirmed by another sample. Sampled rows, rich in hits. Any-hit rate of the full collection: about 3.1%. Cut-off read from the data, not from the text of the source, unless noted: active = inhibition above about 30%; inconclusive = no clear call, values can overlap the other calls; inactive = below that.
SMILES,Anthrax LF inh2,BoNT F protease,BoNT-A LC inh2,Autofluor counter,SSB-PriA inh
Cc1ccc(OC(=O)CCC(=O)OCCCC(F)(F)C(F)(F)F)cc1,-0.7,-4.4,-2.0,24380*,-70.9
COC(=O)Cc1c(C)c2ccc(OCc3nn[nH]n3)c(C)c2oc1=O,-6.1,3.1,4.0,21317*,-18.1
CN(C)S(=O)(=O)c1ccc(C(O)=C2C(=O)C(=O)N(Cc3cccnc3)C2c2ccncc2)cc1 (configuration not stated),.,.,.,.,-5.2
FC(F)(F)c1cc(Oc2ccccc2Cl)nc(-c2ccccn2)n1,-1.3,0.3,1.7,21573*,-17.9
CCOc1ccccc1C(=O)N1CCN(Cc2nc(C(C)(C)C)cs2)CC1,.,.,.,.,-4.0
Cc1ccc(OC(F)F)c(NC(=O)Nc2cccc(C(F)(F)F)c2)c1,-2.7,-3.5,1.4,19099*,-40.7
O=C(CSc1n[nH]c(-c2ccccn2)n1)Nc1cccc(Cl)c1,3.6,-1.5,-1.5,4451,87.9*
COc1ccc(S(=O)(=O)CCC(=O)NCCc2ccc(C)cc2)cc1,-3.8,0.9,-0.1,16185*,-10.9
COc1ccc(OCCCC(=O)Nc2cc(Cl)ccc2-n2cncn2)cc1,-19.7,-131.0,-87.4,17700*,-5.2
CCCCCOc1ccc(C(=O)NCC2(c3ccccc3)CCOCC2)cc1,-6.1,-2.2,-1.8,16606*,-39.1
Cc1cc(/C=C2/C(=O)N(C)C(=S)N2C)c(C)n1C1CC1,-3.1,-10.8,4.6,2602,8.1
Clc1ccc(C2=NN(c3ccccc3)C(c3ccco3)C2)cc1 (configuration not stated),.,.,.,.,-3.7
Cn1nccc1C(=O)N(CCN1CCOCC1)c1nc2c(F)cccc2s1,.,.,.,.,0.0
CC1(C(=O)Nc2nnc(C(C)(C)C)s2)Cc2ccccc2C(=O)O1 (configuration not stated),-0.8,-11.5,-1.2,11347,-14.5
Cc1cc(C(=O)N2CCNC(=O)C2(C)C)no1,.,.,.,.,-5.0
C=CCn1c(C)cc(C(=O)CSc2nc3ccccc3[nH]2)c1C,-3.1,0.8,?,23335*,4.5
O=C(CCn1cnc(-c2ccccc2)c1-c1ccccc1)N/N=C\c1ccco1,.,.,.,.,48.0*
COC(=O)CNC(=O)c1cccc(Cl)c1,-3.0,-2.8,0.7,4407,-13.5
O=C(Cc1cccnc1)N1CCCCC(c2ccc(F)cc2)C1 (configuration not stated),.,.,.,.,-3.0
COc1ccccc1NC(=O)Nc1nc(CC(=O)Nc2ccc(N(C)C)cc2)cs1,-5.9,-38.0,-1.7,?,74.1*
CCCCSc1nc2sc3c(c2c(=O)n1-c1ccc(OC)cc1)CCN(C)C3,-15.9,?,5.8,4814,-6.6
COc1ccc(OC)c(Nc2nc(CC(=O)NCc3ccccc3OC)cs2)c1,.,.,.,.,17.0*
CCCCc1ccc(NC(=S)Nc2ccc(Nc3ccc(OC)cc3)cc2)cc1,-5.1,-11.1,-0.9,1624,83.8*
O=C(NCc1cccnc1)C1CCN(S(=O)(=O)c2cccnc2)CC1,3.8,6.1,-0.3,5997,-8.7
COc1ccccc1NC(=O)Nc1c(C)n(C)n(-c2ccccc2)c1=O,-5.2,2.4,?,21129*,-12.6
SMILES,Anthrax LF inh2,BoNT F protease,BoNT-A LC inh2,Autofluor counter,SSB-PriA inh
O=C(O)CCCC(=O)Nc1ccc(Br)cc1,-1.0,0.1,0.2,23089*,-4.3
COC(=O)c1ccccc1NC(=O)C1CCCN(S(=O)(=O)c2ccccc2)C1 (configuration not stated),2.6,3.7,?,19578*,-4.3
O=C(O)c1ccccc1-c1c2cc(I)c(=O)c(I)c-2oc2c(I)c(O)c(I)cc12,32.9*,38.2*!,64.3*,3911,14.7
Cc1cc2cc(CN(CCCN3CCOCC3)C(=O)NC3CCCCC3)c(=O)[nH]c2cc1C,-1.7,-2.1,-0.8,23619*,-5.9
COc1ccc2cc(C(=O)NC[C@](C)(O)C3CC3)[nH]c2c1,.,.,.,.,-6.0
CCOC(=O)c1c(C2COc3ccccc3O2)csc1NC(=O)c1ccco1 (configuration not stated),-0.5,-0.5,-0.8,21244*,-4.4
O=[N+]([O-])c1ccc(N2CCOCC2)cc1N1CCOCC1,.,.,.,.,47.0
O=C(Cc1cccs1)N1CCN(c2nc(-c3ccc(Cl)cc3)cs2)CC1,-3.5,-1.8,?,21233*,-4.7
COc1cc(C(=O)NCCc2c[nH]c3ccccc23)on1,.,.,.,.,25.0
COc1cc2c(cc1OC)C(c1ccc(-c3ccc(Cl)cc3Cl)o1)=NCC2,7.3,-5.5,?,?,-7.1
COc1ccc(OC)c(NC=C2C(=O)OC3(CCCCC3)OC2=O)c1,2.4,13.6,9.5,18401*,-19.9
O=C(NC[C@H]1CCCO1)C1CN(C(=O)c2ccc3c(c2)OCO3)C1,.,.,.,.,-5.0
COc1ccc(CCS(=O)(=O)NCCN2CCN(c3ccccc3)CC2)cc1,.,.,.,.,2.0
CCN1CCN(c2oc(-c3ccc(OC)cc3)nc2C#N)CC1,-4.3,-2.1,-2.2,16578*,-12.0
CCOC(=O)C1=C(C)OC(N)=C(C(=O)OCC)[C@@]12C(=O)N(CC(N)=O)c1ccccc12,-6.9,17.5,0.8,4362,-7.2
Cc1cc(=O)oc(C)c1C(=O)NCCC(C)C,0.5,1.2,2.2,22899*,-5.2
COc1ccc(CNC(=O)COc2ccc(S(=O)(=O)N3CCCCC3)cc2)cc1,-2.6,4.3,-3.2,6277,-4.6
Cc1nc2ccccc2n1Cc1ccc(C(=O)NCc2cccs2)o1,.,.,.,.,0.0
Cc1ccccc1OCC(O)CN1CCN(CCN2C(=O)c3cccc4cccc(c34)C2=O)CC1 (configuration not stated),0.5,-3.6,-0.5,2487,33.5
CCN1C(=O)C(C)(C)COc2ccc(NS(=O)(=O)c3ccc(C)s3)cc21,.,.,.,.,-13.0
CCN(CC)C(=O)CSc1nnc2cc(C)c3ccccc3n12,-2.4,-6.8,-1.2,4675,-1.8
COc1cc2cc(CN(Cc3ccc4c(c3)OCO4)C(=O)c3ccco3)c(=O)[nH]c2cc1OC,-3.6,-7.5,-2.4,16500*,-17.2
O=C(OCc1ccccc1)C1CCCN1C(=O)c1ccccc1[N+](=O)[O-] (configuration not stated),-1.0,1.4,?,20292*,-0.4
O=C(Nc1ccc(Cl)cc1C(=O)NCc1cccnc1)c1ccco1,-3.9,1.5,?,23145*,-15.4
CCOc1ccc(NC(=O)CSc2nnc(C34CC5CC(CC(C5)C3)C4)n2C)cc1,-1.4,0.3,-1.8,17197*,4.8
SMILES,Anthrax LF inh2,BoNT F protease,BoNT-A LC inh2,Autofluor counter,SSB-PriA inh
CCc1ccc2[nH]c(=O)c(CN(Cc3ccco3)S(=O)(=O)c3ccc4c(c3)OCCO4)cc2c1,-1.7,0.3,-0.7,11443,-10.1
COc1ccc(CCNC(=O)C2CCN(c3nnc(N4CCCCC4)c4ccccc34)CC2)cc1OC,.,.,.,.,2.0
Cc1cc(C)nc(SCC(=O)Nc2ccccc2[N+](=O)[O-])n1,-0.5,4.7,1.6,15698,11.9
Cc1nc(SCc2ccccc2F)[nH]c(=O)c1CC(=O)NCc1ccc2c(c1)OCO2,.,.,.,.,1.0
S=C(N=Nc1ccccc1)NNc1ccccc1,-4.9,-14.8,-0.4,5516,71.9*
O=C1NC2(CCCCC2)Cc2ccccc21,-1.9,0.4,-0.7,12724,-5.6
CCN(CC)CCCN(Cc1cc2cc(OC)c(OC)cc2[nH]c1=O)C(=O)Nc1ccccc1,-9.3,-1.1,-0.3,22160*,-12.8
O=C(NCc1ccco1)c1nn(-c2ccccc2)c(=O)c2ccccc12,-1.3,0.0,0.9,21403*,1.6
O=C(NC1CCN(c2nccs2)CC1)c1ccccn1,.,.,.,.,1.0
c1ccc(Cc2nnc3sc(Nc4ccccc4)nn23)cc1,0.4,-3.1,?,16579*,2.9
